Experimental data: PubChem BioAssay (NCATS)
Results filed as inconclusive are left out. Activity calls are given as the source filed them. Calls come from the whole dose curve; as a rule, active = well fitted curve in the direction sought with a large enough effect; inconclusive = small, poorly fitted or top-dose-only effect, or another doubt; inactive = no such curve, though single readings can be large; an effect the other way counts as inactive or inconclusive.

Columns and labels:
[1] = NS1 protein of Zika virus - qHTS assay to identify small molecule inhibitors in human HEK 293 cells (AID 1347053); note: series mostly up to about 46 µM; nearly all actives have a fitted effect of over 55% in size
Outline: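 Following 20 h seeding, HEK 293 cells took compound, then 1 h later ZIKV MR766 (MOI = 0.5). Incubation ran 24 h at 37 C before TR-FRET detection of NS1; a drop in signal indicates inhibition.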

[2] = qHTS of pediatric cancer cell lines to identify multiple opportunities for drug repurposing: Primary screen for TC32 cells (AID 1347089); note: nearly all actives have a fitted effect of over 60% in size
Outline: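 Measured quantity: luminescence from CellTiter-Glo, reflecting metabolically active TC32 cells following 48 h of compound. Curves came straight from multi-point titrations, with 8 or 11 points in primary and 11 in confirmatory screening.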

[3] = qHTS of pediatric cancer cell lines to identify multiple opportunities for drug repurposing: Primary screen for DAOY cells (AID 1347090); note: series mostly up to about 46 µM; nearly all actives have a fitted effect of over 55% in size
Outline: (§1)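 Viability measured as metabolically active cells via CellTiter-Glo luminescence following 48 hours of compound exposure, 11-point dilutions in confirmatory testing. 500-1,000 cells/well plated 5 hours before dosing; controls were DMSO and 2.3 µM bortezomib.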

[4] = qHTS of pediatric cancer cell lines to identify multiple opportunities for drug repurposing: Primary screen for SJ-GBM2 cells (AID 1347091)
Outline: as §1

[5] = qHTS of pediatric cancer cell lines to identify multiple opportunities for drug repurposing: Primary screen for A673 cells (AID 1347092); note: nearly all actives have a fitted effect of over 45% in size
Outline: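 Cells are plated, rested 5 h, dosed by pintool, incubated 48 h, then lysed with CellTiter-Glo and read by luminescence. DMSO is the neutral control; bortezomib at 2.3 uM final is the positive control.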

[6] = qHTS of pediatric cancer cell lines to identify multiple opportunities for drug repurposing: Primary screen for SK-N-MC cells (AID 1347093); note: series mostly up to about 46 µM
Outline: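 Metabolically active cells were quantified by ATP-dependent luminescence (CellTiter-Glo, 15 min at room temperature) following 48 h treatment. Cells had been plated at 500-1,000 per well and settled for 5 h beforehand.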

[7] = qHTS of pediatric cancer cell lines to identify multiple opportunities for drug repurposing: Primary screen for BT-37 cells (AID 1347094); note: series mostly up to about 57 µM
Outline: (§2)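 ATP-based luminescence (CellTiter-Glo) quantifies viability after a 48-hour exposure. Compounds are dosed across 8 or 11 final concentrations; DMSO and 2.3 µM bortezomib serve as controls.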

[8] = qHTS of pediatric cancer cell lines to identify multiple opportunities for drug repurposing: Primary screen for NB-EBc1 cells (AID 1347095)
Outline: as §2

[9] = qHTS of pediatric cancer cell lines to identify multiple opportunities for drug repurposing: Primary screen for U-2 OS cells (AID 1347096); note: nearly all actives have a fitted effect of over 50% in size
Outline: (§3)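 Viability after 48 h compound treatment at 37C, 500-1,000 cells/well, read as ATP luminescence with CellTiter-Glo. Primary screens used 11-point (MIPE, 0.78 nM-46 µM) or 8-point (NPC, 0.59 nM-46 µM) final concentrations; follow-up screens used 11-point dilutions.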

[10] = qHTS of pediatric cancer cell lines to identify multiple opportunities for drug repurposing: Primary screen for SK-N-SH cells (AID 1347098);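 note: DMSO served as neutral control and bortezomib at 2.3 µM as positive control; nearly all actives have a fitted effect of over 65% in size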
Outline: (§4)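 Cells (500-1,000/well) rested 5 h, then received compounds for 48 h; metabolically active cells were measured by CellTiter-Glo luminescence. Final concentrations spanned up to 46 µM (MIPE, 11-point) or 0.59 nM-46 µM (NPC, 8-point) in primary screens, 11-point in follow-ups.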

[11] = qHTS of pediatric cancer cell lines to identify multiple opportunities for drug repurposing: Primary screen for NB1643 cells (AID 1347099); note: nearly all actives have a fitted effect of over 50% in size
Outline: as §2

[12] = qHTS of pediatric cancer cell lines to identify multiple opportunities for drug repurposing: Primary screen for LAN-5 cells (AID 1347100)
Outline: as §3

[13] = qHTS of pediatric cancer cell lines to identify multiple opportunities for drug repurposing: Primary screen for BT-12 cells (AID 1347101); note: nearly all actives have a fitted effect of over 25% in size
Outline: as §4

[14] = qHTS of pediatric cancer cell lines to identify multiple opportunities for drug repurposing: Primary screen for Rh18 cells (AID 1347102); note: nearly all actives have a fitted effect of over 65% in size
Outline: as §3

[15] = qHTS of pediatric cancer cell lines to identify multiple opportunities for drug repurposing: Primary screen for OHS-50 cells (AID 1347103); note: nearly all actives have a fitted effect of over 40% in size
Outline: as §4

[16] = qHTS of pediatric cancer cell lines to identify multiple opportunities for drug repurposing: Primary screen for Saos-2 cells (AID 1347097); note: nearly all actives have a fitted effect of over 40% in size
Outline: as §2

Measured: Potency

NC(=O)C1(N2CCCCC2)CCN(CCCC(=O)c2ccc(F)cc2)CC1
not listed: [16]
inactive: all other assays above

CNCCc1ccccn1
not listed: [15] | [16]
inactive: all other assays above

CCNC(=O)/C=C/c1cccc(Br)c1
not listed: [15] | [16]
inactive: all other assays above

OCc1ccccn1
inactive: all assays above

COc1ccc(-c2cc(C(F)F)nn2-c2ccc(S(N)(=O)=O)cc2)cc1F
inactive: all assays above

CCOCCn1c(N2CCCN(C)CC2)nc2ccccc21
not listed: [10] | [15]
inactive: all other assays above

O=C(O)C1(C(=O)O)CCC1.[NH2-].[NH2-].[Pt+2]
inactive: all assays above

C[C@@H](O)[C@H]1C(=O)N2C(C(=O)O)=C([C@H]3CCCO3)S[C@H]12
inactive: all assays above

CC1CCc2c(N3CCC(O)CC3)c(F)cc3c(=O)c(C(=O)O)cn1c23 (configuration not stated)
not listed: [13]
inactive: all other assays above

NS(=O)(=O)c1cc(C(=O)O)cc(N2CCCC2)c1Oc1ccccc1
inactive: all assays above

O=C(O)CCc1nc2ccccc2[nH]1
not listed: [10]
inactive: all other assays above

O=C(Nc1ccc([N+](=O)[O-])cc1)Nc1ccc([N+](=O)[O-])cc1
inactive: all assays above

CC(CNC1CCCCC1)OC(=O)c1ccccc1 (configuration not stated)
not listed: [16]
inactive: all other assays above

O=C(CN1CCN(Cc2ccc3c(c2)OCO3)CC1)N1c2ccccc2Sc2ccccc21
not listed: [15] | [16]
inactive: all other assays above

CCC1Nc2cc(Cl)c(S(N)(=O)=O)cc2S(=O)(=O)N1 (configuration not stated)
not listed: [15] | [16]
inactive: all other assays above

CC(=O)Oc1ccc(C)cc1
inactive: all assays above
